According to PubChem BioAssay:

Test: growth suppression of yeast trafficking mutant, preliminary HTS, modulators of trafficking downstream of Golgi apparatus project, 1536-format plate, OD 615 nm (AID 637)
Settings: yeast transport mutant growth, absorbance 615 nm, 18 h; hits give high values; in the data active = inhibition above about 30%; inactive = the rest

inhibition, inactive:
O=C(OCN1C(=O)c2ccccc2C1=O)C1CCCCC1 -7.17%
Cc1ccc2cccc(SCC(=O)N3CCOCC3)c2n1 -3.5%
c1ccn2c(SCc3ccc4c(c3)OCCO4)nnc2c1 1.67%
c1ccc(C(Cc2nc(-c3ccccn3)no2)c2ccccc2)cc1 1.8%
COC(=O)C(C)Sc1nnc2n(-c3cccc(C)c3)c(=O)c3c4c(sc3n12)CCCC4 (configuration not stated) 2%
Cc1ccc(-c2noc(CN3C(C)CCCC3C)n2)cc1 (configuration not stated) 2.33%
CCn1c(SCC(=O)Nc2ccc(Cl)cc2)nnc1C1CC1 1.67%
COc1ccc(C2CC(c3ccco3)n3ncnc3N2)cc1 (configuration not stated) -8.5%
COc1ccc(NC(=O)c2cc(C3CC3)on2)c(OC)c1 1.17%
COc1cc(OC)c2c(c1)OC(c1ccc(OC)c(OC)c1)C(O)C2=O (configuration not stated) 0.82%
N#CCCN(Cc1cccnc1)C(=O)Nc1ccc(Cl)c(Cl)c1 3.28%
O=C(c1cccc(F)c1)N1CCc2ccccc21 0.98%
COc1ccc(NC(=O)C2CCCCN2S(=O)(=O)c2ccc(F)cc2)cc1 (configuration not stated) 1%
CCN(CC)C(=O)Cn1ncc2c1-c1ccccc1OC2 1.33%
Cn1c(=O)oc2cc(S(=O)(=O)NC3CCN(Cc4ccccc4)CC3)ccc21 -1.17%
COCCOC(=O)c1[nH]c2c(c1C)C(=O)CC(c1ccco1)C2 (configuration not stated) 5.67%
COc1ccccc1NC(=O)N(C1CCCC1)C1CCN(C(C)=O)CC1 -8.83%
